Seven compounds from PubChem BioAssay (Tox21) can be followed below.

The nature of assay [1]: qHTS assay for small molecules that induce genotoxicity in human embryonic kidney cells expressing luciferase-tagged ATAD5 (AID 651632). Further: nearly all actives have a fitted effect of over 15% in size. Further: potency means the concentration at half of the fitted maximal effect. The method, boiled down: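 ATAD5-luc HEK293T, 2,000 cells/well; cpd or DMSO pin-transferred; 16 hr, 37C/5% CO2; Amplite 30 min RT; luminescence.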
Background: qHTS replaces the single test concentration by a dilution series.

Assay [2] is described as follows: qHTS assay for small molecule agonists of the p53 signaling pathway - cell viability (AID 651633; calls by dose curve;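 further: p53RE-bla HCT reporter cells with a stable beta-lactamase p53 reporter; series mostly up to about 83 µM; on the % scale 0 is the no-effect control and ±100 the full control effect; nearly all actives have a fitted effect of over 30% in size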). Put shortly: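 Viability counter-read: CellTiter-Glo luminescence (30 min, room temperature) in the same p53RE-bla plates. These plates had been exposed to compounds for 16 h at 37 C.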
A short description of assay [3]: qHTS assay for small molecules that induce genotoxicity in human embryonic kidney cells expressing luciferase-tagged ATAD5 - cell viability (AID 651634; calls by dose curve; further: nearly all actives have a fitted effect of over 25% in size; further: potency means the concentration at half of the fitted maximal effect). The method, boiled down: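 Fluorescence from CellTiter-Fluor, reporting protease activity within live cells, served as the viability read-out. HEK293T cells carrying luciferase-tagged ATAD5 had been treated with compound for 15.5 hr at 37C.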

A short description of assay [4]: qHTS assay for small molecule disruptors of the mitochondrial membrane potential - cell viability (AID 720634; calls by dose curve;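 further: human HepG2 liver cancer cells; series mostly up to about 83 µM; on the % scale 0 is the no-effect control and ±100 the full control effect; nearly all actives have a fitted effect of over 20% in size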). Put shortly: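 Cells: HepG2, 2,000/well, attached overnight. Compound 1 hr, 37 C/5% CO2. +m-MPI dye, +CellTiter-Glo 30 min RT. Readout: luminescence (ATP).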
Assay [5] is described as follows: qHTS assay to test for compound auto fluorescence at 590 nm (red) in HepG2 cells (AID 720674). Further: on the % scale 0 is the no-effect control and ±100 the full control effect. Put shortly:
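We screened compounds on adherent HepG2 cells, incubating them for an hour at 37 C in 5% CO2 before reading emission at 590 nm under 540 nm excitation; values reflect equivalence to Rose Bengal sodium fluorescence.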

A short description of assay [6]: qHTS assay to test for compound auto fluorescence at 535 nm (green) in HepG2 cells (AID 720675). Further: on the % scale 0 is the no-effect control and ±100 the full control effect.
The nature of assay [7]: qHTS assay to test for compound auto fluorescence at 590 nm (red) in HEK293 cells (AID 720679). Further: on the % scale 0 is the no-effect control and ±100 the full control effect. The method, boiled down: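 Red autofluorescence, HEK293 cells: 2,000 cells/well; attach 4-5 hr 37C; add 23 nL cpd or DMSO; incubate o/n 37C 5% CO2; read Ex540/Em590; Rose Bengal sodium reference.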
A short description of assay [8]: qHTS assay to test for compound auto fluorescence at 535 nm (green) in HEK293 cells (AID 720680). Further: on the % scale 0 is the no-effect control and ±100 the full control effect.
Assay [9] is described as follows: qHTS assay to test for compound auto fluorescence at 460 nm (blue) in HEK293 cell free culture (AID 720681). Further: on the % scale 0 is the no-effect control and ±100 the full control effect. Put shortly:
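Blue fluorescence (Ex 405/Em 460 nm, triamterene-equivalent) was read immediately after pin transfer of compound or DMSO into medium (DMEM, 10% FBS) without cells.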

The nature of assay [10]: qHTS assay to test for compound auto fluorescence at 535 nm (green) in HEK293 cell free culture (AID 720682). Further: on the % scale 0 is the no-effect control and ±100 the full control effect. The method, boiled down:
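Intrinsic compound fluorescence is measured in culture medium containing 10% FBS, with excitation at 485 nm and detection at 535 nm, referenced to fluorescein.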

A short description of assay [11]: qHTS assay to test for compound auto fluorescence at 590 nm (red) in HEK293 cell free culture (AID 720683). Further: on the % scale 0 is the no-effect control and ±100 the full control effect. The method, boiled down: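 Red-channel autofluorescence of compounds in culture medium (DMEM, 10% FBS), no cells, measured at 540/590 nm. Rose Bengal sodium is the reference fluorophore for equivalence.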
The nature of assay [12]: qHTS assay to test for compound auto fluorescence at 590 nm (red) in HepG2 cell free culture (AID 720684). Further: on the % scale 0 is the no-effect control and ±100 the full control effect. Put shortly:
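Plate contents were MEM with 10% FBS plus test compound or DMSO, no cells. Fluorescence was recorded with 540 nm excitation and 590 nm emission.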

A short description of assay [13]: qHTS assay to test for compound auto fluorescence at 460 nm (blue) in HepG2 cell free culture (AID 720685). Further: on the % scale 0 is the no-effect control and ±100 the full control effect. Put shortly: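 Compound (23 nL) or DMSO pinned into cell-free MEM with 10% FBS; blue fluorescence read at 405/460 nm excitation/emission, expressed as auto-fluorescence equivalency to triamterene.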
A short description of assay [14]: qHTS assay to test for compound auto fluorescence at 535 nm (green) in HepG2 cell free culture (AID 720686). Further: on the % scale 0 is the no-effect control and ±100 the full control effect.
Assay [15] in a line: qHTS assay to test for compound auto fluorescence at 460 nm (blue) in HepG2 cells (AID 720687). Further: on the % scale 0 is the no-effect control and ±100 the full control effect. The method, boiled down:
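Blue-channel autofluorescence (Ex/Em 405/460 nm, triamterene-equivalent) was measured after 1 hr compound exposure at 37 C, 5% CO2. Cells were HepG2, plated overnight at 37 C in MEM plus 10% FBS.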

In assay [16] the target is Glucocorticoid receptor (Homo sapiens) (UniProt P04150). Description: qHTS assay to identify small molecule agonists of the glucocorticoid receptor (GR) signaling pathway (AID 720691; active means well fitted activation curve with a large enough effect in the signal ratio in the repeat runs, not every such curve was filed as active; the % refers to the signal ratio; further: on the % scale 0 is the no-effect control and ±100 the full control effect). The method, boiled down: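 Fluorescence intensity from LiveBLAzer B/G FRET substrate (2 h, room temperature) reports beta-lactamase expression driven by the glucocorticoid response element in GR-bla HeLa cells after 18 h compound exposure at 37 C.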
Sequence of Glucocorticoid receptor (Homo sapiens) (P04150 whole entry, looked up): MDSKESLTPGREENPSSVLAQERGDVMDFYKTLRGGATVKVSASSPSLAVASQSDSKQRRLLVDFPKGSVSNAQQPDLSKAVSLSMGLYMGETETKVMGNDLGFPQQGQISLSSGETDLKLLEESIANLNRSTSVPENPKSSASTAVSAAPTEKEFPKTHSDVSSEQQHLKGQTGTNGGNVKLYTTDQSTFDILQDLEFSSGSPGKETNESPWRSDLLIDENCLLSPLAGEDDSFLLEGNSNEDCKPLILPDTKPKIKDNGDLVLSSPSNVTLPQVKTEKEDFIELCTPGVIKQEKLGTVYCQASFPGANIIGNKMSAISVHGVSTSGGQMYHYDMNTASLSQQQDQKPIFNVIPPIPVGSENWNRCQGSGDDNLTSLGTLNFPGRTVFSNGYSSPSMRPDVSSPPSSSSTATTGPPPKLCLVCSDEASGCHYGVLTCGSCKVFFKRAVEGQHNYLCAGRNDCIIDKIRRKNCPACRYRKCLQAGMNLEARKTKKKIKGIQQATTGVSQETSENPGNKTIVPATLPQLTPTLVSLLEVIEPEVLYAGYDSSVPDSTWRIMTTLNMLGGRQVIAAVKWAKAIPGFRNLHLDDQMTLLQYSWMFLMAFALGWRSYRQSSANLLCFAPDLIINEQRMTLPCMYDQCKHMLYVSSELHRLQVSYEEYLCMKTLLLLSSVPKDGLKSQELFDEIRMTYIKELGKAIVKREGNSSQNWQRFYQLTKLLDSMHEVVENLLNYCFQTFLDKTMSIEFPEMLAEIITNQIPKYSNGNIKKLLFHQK

The nature of assay [17]: qHTS assay to test for compound auto fluorescence at 460 nm (blue) in HEK293 cells (AID 720678). Further: on the % scale 0 is the no-effect control and ±100 the full control effect. Put shortly:
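Intrinsic compound fluorescence is recorded in live HEK293 cultures after overnight incubation at 37C, 5% CO2, using excitation 405 nm and emission 460 nm. Values are referenced to triamterene.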

For assay [18], the target named is Glucocorticoid receptor (Homo sapiens) (UniProt P04150). Nature of the assay: qHTS assay to identify small molecule antagonists of the glucocorticoid receptor (GR) signaling pathway (AID 720692; active means well fitted inhibition curve with a large enough effect in the signal ratio in the repeat runs, not every such curve was filed as active; the % refers to the signal ratio; further: on the % scale 0 is the no-effect control and ±100 the full control effect). The method, boiled down:
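HeLa GR-bla cells; cmpd + dex 5 nM final, 18 h 37 C; LiveBLAzer B/G FRET substrate 2 h RT; fluorescence intensity read. Antagonist mode, qHTS.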

Assay [19] in a line: qHTS assay for small molecule disruptors of the mitochondrial membrane potential (AID 720635). Further: potency means the concentration at half of the fitted maximal effect. Put shortly:
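Mitochondrial membrane potential tracked with Mito-MPS dye, red aggregates (ex 540/em 590 nm) against green monomers (ex 490/em 535 nm). Compound treatment 1 hr at 37C, dye 30 min in HepG2.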

A number with no mark means an inactive call. Records with an inconclusive call do not appear. The source made the active and inactive calls. Unless noted, the call rests on the fitted dose curve; in most records, active means well fitted curve in the direction sought with a large enough effect in the repeat runs; inconclusive means weak or mixed curves; inactive means no such curve, though single readings can be large; an effect the other way counts as inactive or inconclusive.

As for `CCCCCC/C=C\CCCCCCCC(=O)O`, the Potency result in [1], in [2], in assay [3], in assay [4], in [5] and in assay [6] was “inactive” each time. Moreover, the Potency entry in [7], in assay [8], in [9], in [10], in [11] and in [12] was “inactive” each time. For the same compound, the Potency result in assay [13], in [14] and in [15] was “inactive” in each case.
Turning to `C=CC(=O)OCCOC(=O)C=C`, the Potency is 21.7 µM (active) in [1] and 61.1 µM (active) in assay [3]. The Potency result in [2], in assay [4], in [5], in assay [6], in assay [7] and in assay [8] was “inactive” throughout. For the same compound, the Potency entry in assay [9], in assay [10], in assay [11], in assay [12], in [13] and in [14] was “inactive” each time. Besides, the Potency result in assay [15] and in assay [16] was “inactive” in each case.
As to `CC(C)CCCCCOC(=O)CCS`, the Potency entry in assay [1], in [2], in assay [3], in [4], in [5] and in assay [6] was “inactive” each time. The Potency entry in [17], in assay [7], in assay [8], in [9], in assay [10] and in [11] was “inactive” each time. For the same compound, the Potency entry in assay [12], in assay [13], in assay [14], in assay [15], in assay [16] and in assay [18] was “inactive” each time.
Regarding `COC(=O)Nc1nc2ccc(C(=O)c3ccccc3)cc2[nH]1`, the Potency was 3.2 µM (active) in assay [1] and 2.27 µM (active) in assay [19]. In addition, the Potency entry in [2], in assay [3], in assay [4] and in assay [16] was “inactive” throughout. The fluorescence, relative to Rose Bengal in [5] was -0.678% [at 18.6 µM]. Further, the fluorescence, % of fluorescein control in assay [6] was 0.0492% [at 18.6 µM]; in assay [14], 0.0619% [at 18.6 µM]. In addition, the fluorescence, % of fluorescent control in assay [7] was 0.41% [at 18.6 µM]; in assay [9], -0.0403% [at 18.6 µM]; in assay [11], 0.0057% [at 18.6 µM]; in [13] it was 0.0166% [at 18.6 µM]; in assay [15], 0.116% [at 18.6 µM]. Further, the fluorescence, % of fluorescein in [8] was -0.035% [at 18.6 µM]. Besides, the activity change in assay [10] was -0.0263% [at 18.6 µM, hits give high values]. Moreover, the fluorescence, % of Rose Bengal in assay [12] is 0.103% [at 18.6 µM].
Regarding `C=C(C)C(=O)OCCCCCCCCCC`, the Potency result in [1], in assay [2], in assay [3], in [4], in assay [5] and in assay [6] was “inactive” each time. The Potency result in assay [17], in assay [7], in [8], in assay [9], in [10] and in [11] was “inactive” each time. Moreover, the Potency entry in assay [12], in assay [13], in assay [14], in assay [15] and in [16] was “inactive” throughout.
As to `O=C(O)c1cccc(C(F)(F)F)c1`, the Potency result in assay [1], in assay [2], in assay [3], in assay [4], in assay [5] and in assay [6] was “inactive” in each case. Besides, the Potency result in assay [17], in [7], in assay [9], in [10], in assay [11] and in assay [12] was “inactive” in each case. For the same compound, the Potency result in assay [14], in [15], in assay [16] and in assay [18] was “inactive” each time.
Take `CCOC(=O)NNc1ccc(N(CC)CC(C)O)nn1` (stereo not given): the Potency result in assay [1], in assay [2], in assay [3], in assay [4], in assay [5] and in [6] was “inactive” in each case. Also, the Potency entry in assay [17], in assay [7], in assay [8], in assay [9], in [10] and in [11] was “inactive” throughout. In addition, the Potency entry in assay [12], in assay [13], in assay [14] and in assay [15] was “inactive” each time.
